# Hit rate of the full screen: of about 5,500 compounds, about 2,000 (36%) were called active. About 18% were inconclusive and are not listed. This is one part of the list. A number with no mark means an inactive call. Cut-off read from the data, not from the text of the source: active = normalized growth mostly below about 0.91 (no sharp cut-off); inconclusive = no clear call, values can overlap the other calls; inactive = mostly above about 0.92.
# Test: chemical genetic growth profiling, strain panel (AID 1159580);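 note: tested at 20 µM; growth read once vehicle control cultures reached saturation at 30 °C; 1 = growth at the plate median or of vehicle wells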
# Conditions: growth OD
structure (smiles),measurement,setting,value
Cc1cc(/C=N/NC(N)=S)c2c(C)ccc(C(C)C)cc1-2,normalized growth,"S. cerevisiae deletion strains, locus YAL013W, strain DEP1, stronger effect = lower value",1.02
same,normalized growth,"S. cerevisiae deletion strains, locus YBR229C, strain ROT2, stronger effect = lower value",1.04
same,normalized growth,"S. cerevisiae deletion strains, locus YCL061C, strain MRC1, stronger effect = lower value",1.02
same,normalized growth,"S. cerevisiae deletion strains, locus YDL101C, strain DUN1, stronger effect = lower value",1.05
same,normalized growth,"S. cerevisiae deletion strains, locus YDL134C, strain PPH21, stronger effect = lower value",1.01
same,normalized growth,"S. cerevisiae deletion strains, locus YDR150W, strain NUM1, stronger effect = lower value",1
same,normalized growth,"S. cerevisiae deletion strains, locus YEL061C, strain CIN8, stronger effect = lower value",1.01
same,normalized growth,"S. cerevisiae deletion strains, locus YGR078C, strain PAC10, stronger effect = lower value",1.01
same,normalized growth,"S. cerevisiae deletion strains, locus YHR030C, strain SLT2, stronger effect = lower value",1.12
same,normalized growth,"S. cerevisiae deletion strains, locus YHR087W, strain rtc3, stronger effect = lower value",1.06
same,normalized growth,"S. cerevisiae deletion strains, locus YJR043C, strain POL32, stronger effect = lower value",1.01
same,normalized growth,"S. cerevisiae deletion strains, locus YJR075W, strain HOC1, stronger effect = lower value",1.02
same,normalized growth,"S. cerevisiae deletion strains, locus YLR039C, strain RIC1, stronger effect = lower value",1.02
same,normalized growth,"S. cerevisiae deletion strains, locus YLR058C, strain SHM2 (second series), stronger effect = lower value",1.03
same,normalized growth,"S. cerevisiae deletion strains, locus YLR085C, strain ARP6, stronger effect = lower value",1.03
same,normalized growth,"S. cerevisiae deletion strains, locus YLR262C, strain YPT6, stronger effect = lower value",1.02
same,normalized growth,"S. cerevisiae deletion strains, locus YML094W, strain GIM5, stronger effect = lower value",1.07
same,normalized growth,"S. cerevisiae deletion strains, locus YMR219W, strain ESC1, stronger effect = lower value",1.03
same,normalized growth,"S. cerevisiae deletion strains, locus YMR263W, strain SAP30, stronger effect = lower value",0.986
same,normalized growth,"S. cerevisiae deletion strains, locus YNL153C, strain GIM3, stronger effect = lower value",1.02
same,normalized growth,"S. cerevisiae deletion strains, locus YNL298W, strain CLA4 (second series), stronger effect = lower value",1.05
same,normalized growth,"S. cerevisiae deletion strains, locus YNL322C, strain KRE1, stronger effect = lower value",1.06 [resistant] (active)
same,normalized growth,"S. cerevisiae deletion strains, locus YNR030W, strain Alg12, stronger effect = lower value",1.08
same,normalized growth,"S. cerevisiae deletion strains, locus YPL055C, strain LGE1, stronger effect = lower value",1.04
same,normalized growth,"S. cerevisiae deletion strains, locus YPL241C, strain CIN2, stronger effect = lower value",1.01
same,normalized growth,"S. cerevisiae deletion strains, locus YPR135W, strain CTF4, stronger effect = lower value",1.17
same,normalized growth,"S. cerevisiae strains, strain wild type, stronger effect = lower value",1.02
